# Bioassay records (PubChem)
# Shown are actives, neighbours in structure and some others; about 20% of the full set was active somewhere.
# Pf growth 96h: Primary qHTS for delayed death inhibitors of the malarial parasite plastid, 96 hour incubation | P. falciparum luciferase reporter growth, 96 h | Potency, µM (series often up to 28.7 µM), for the others: at the top dose activity change, negative = inhibition, most hits filed as inhibitors | actives 6.9% (n = 320,000); note: potency is the fitted concentration of half-maximal effect; % is set by controls: 0 for no effect and ±100 for the full control effect
#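 Readout is luminescence from an integrated firefly luciferase in P. falciparum. Red cells, 2% hematocrit and 0.05% parasitemia final, were cultured with compound through two parasite generations (96 hours) at 37 C, 5% CO2.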
# Pf growth 48h: Primary qHTS for delayed death inhibitors of the malarial parasite plastid, 48 hour incubation | AID 504832, 2011 | Potency, µM (titrated, usually from 28.7 µM), inactives show at the top dose activity change, negative = inhibition, hits mostly inhibitors | actives 5.9% (n = 310,000) | P. falciparum luciferase growth in erythrocytes, 48 h; note: potency is the fitted concentration of half-maximal effect; % is set by controls: 0 for no effect and ±100 for the full control effect
#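 Luciferase-expressing P. falciparum in infected erythrocytes (2% hematocrit, 0.1% parasitemia final) in RPMI 1640/0.5% Albumax were exposed to compound for 48 hours at 37 C, 5% CO2; growth read as luminescence.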
# HCMV antiviral: qHTS Assay for inhibitors of the human cytomegalovirus (HCMV); HFF cells, HCMV-luciferase reporter, 72 h; hits give low values; activity change, negative = inhibition, % at 57.5 µM; AID 1259415, 2018; actives 4.5% (n = 410,000); in the data active = activity change below about -60%; inconclusive = no clear call, values can overlap the other calls; inactive = above about -39%; note: % is set by controls: 0 for no effect and ±100 for the full control effect
#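 Inhibition of viral replication was scored as loss of reporter luminescence in HFFs infected with HCMV-luciferase (MOI 1 PFU/cell) for 72 h; compounds tested at 2 doses, normalized to buffer and Salinomycin controls.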
# Shiga toxin inh: A qHTS for Small Molecule Inhibitors of Shiga Toxin; Vero cells, Shiga toxin protein synthesis inhibition reporter; inhibition, % at 38.7 µM; actives 9.2% (n = 290,000); in the data active = inhibition mostly above about 28%, no sharp cut-off; inactive = mostly below about 43%; note: 0% is about no effect
# CHX counter: Cycloheximide Counterscreen for Small Molecule Inhibitors of Shiga Toxin | cell reporter, cycloheximide protein synthesis inhibition counterscreen | actives 12% (n = 300,000) | AID 2314, 2010 | max response, %; in the data active = max response mostly above about 13%, no sharp cut-off; inactive = mostly below about 14%; note: read at 38.3 µM for the half of the compounds with a filed dose; 0% is about no effect
# Numbers without * were called inactive; i = inactive; ? = inconclusive; . = no result shown; [ ] = another dose, or the depositor's remark. Unless noted, calls come from the whole dose curve; as a rule, active = well fitted inhibition curve with a large enough effect; inconclusive = small, poorly fitted or top-dose-only effect, or another doubt; inactive = no such curve, though single readings can be large or run the other way.
SMILES,Pf growth 96h,Pf growth 48h,HCMV antiviral,Shiga toxin inh,CHX counter
O=c1c2ccc(Cl)cc2nc2n1CC/C2=C\c1cccc(O)c1,?,13µM*,52,18,2
COc1ccccc1NC(=O)C1Cc2ccccc2CN1C(=O)c1ccco1 (centres undefined),-19%,?,21,32,-4
CCOc1ncccc1C(=O)Nc1nnc(C)s1,57%,-15%,-12,22,0
CC(=O)c1ccc(OCc2cc(C(=O)N3CCCCC3c3cccnc3)no2)cc1 (centres undefined),19%,?,6,81*,54*
Cc1nnc(SCC(=O)NCc2ccc3c(c2)OCO3)[nH]c1=O,0.26µM*,37%,97,6,-1
Cc1oc2cc3oc(=O)c(CC(=O)N4CCCCC4)c(C)c3cc2c1C,.,.,-71*,.,.
C#CCNC(=O)C1=C[C@H](c2ccc3c(c2)OCO3)C[C@H](OCc2ccc(CO)cc2)O1,?,?,-2,20,18*
O=[N+]([O-])c1ccccc1/C=N/N1CCN(Cc2ccccc2)CC1,?,-8%,1,.,45*
Cc1c(CC(=O)N2C[C@H]3C[C@@H](C2)c2cccc(=O)n2C3)c(=O)oc2cc3occ(C(C)(C)C)c3cc12,8.3µM*,-27%,-26,-8,-2
Cc1cccc(CCNC(=O)CN(c2ccc(C(C)C)cc2)S(=O)(=O)c2c(C)nn(C)c2C)c1,.,.,-26,.,.
Cc1cnc(-c2nc3ccccc3n2C(C)C(=O)Nc2c(C)cccc2C)cn1 (centres undefined),.,.,12,.,.
Cc1ccc(S(=O)(=O)N2c3ccccc3-c3c(ssc3=S)C2(C)C)cc1,?,?,-35,-7,8
CCN(CC)S(=O)(=O)c1ccc2oc(C(=O)N3CCCCCC3)c(C)c2c1,-5%,13µM*,-7,-16,-2
O=C(NCc1ccccn1)[C@@H]1CCCN1C(=O)[C@@H]1CCCN1C(=O)c1cccc2ccccc12,.,.,16,.,.
COC(=O)c1sc2ccccc2c1NC(=O)c1ccc(S(=O)(=O)N2CCCCC2C)cc1 (centres undefined),13µM*,15µM*,?,-16,-4
CC(C)(C)c1ccc(-n2ncc3c2CCCC3NC(=O)CCn2cncn2)cc1 (centres undefined),-9%,1%,-68*,-18,-1
COc1ccc(OC)c(NC(=O)CSc2nnc(Cn3nnc4ccccc43)n2C)c1,46%,3%,5,-18,-3
COc1ccccc1Nc1nc(NCC2CCCO2)c2ccccc2n1 (centres undefined),1µM*,?,?,18,9
CCc1ccc(OCC(=O)N/N=C/c2ccc(OS(=O)(=O)c3ccc(C)cc3)c(OC)c2)cc1,?,?,3,9,13*
CC(=O)c1ccc(NC(=O)c2ccn(C(=O)OCC(C)C)n2)cc1,161%,156%,65,56*,71*
COc1ccc(S(=O)(=O)N2CCc3ccccc32)cc1C(=O)NCc1ccco1,?,13µM*,-38,.,.
Cc1ccc(CNC(=O)[C@@H](NC(=O)C2CCN(C(=O)[C@@H]3CCCN3)CC2)C(C)C)cc1,36%,21%,-10,-1,-2
COc1ccc(-n2c(-c3ccc(Cl)cc3)c[nH]c2=S)cc1,?,?,?,14,4
COc1ccc(OC(=O)c2c(C)nn(-c3ccccc3)c2C)cc1,23%,42%,40,70*,52*
COC(=O)c1cn(NC(=O)Cc2c(F)cccc2Cl)c(=O)c2ccccc12,202%,6%,-20,-12,-3
SMILES,Pf growth 96h,Pf growth 48h,HCMV antiviral,Shiga toxin inh,CHX counter
O=C(Nc1ccc(Cl)c(S(=O)(=O)N2CCOCC2)c1)C1CCCC1,.,.,5,.,.
COc1ccc(NC(=O)C(C)n2nnc3sc(-c4ccccc4)cc3c2=O)cc1Cl (centres undefined),.,.,11,.,.
COC(=O)c1ccc(SCC(=O)NCc2ccccc2)c([N+](=O)[O-])c1,2.6µM*,.,42,17,7
COc1cc(-c2nc(S(=O)(=O)c3ccc(Br)cc3)c(N3CCOCC3)o2)cc(OC)c1OC,.,.,52,.,.
CCc1ccc(-c2nn(-c3cc(Cl)ccc3[N+](=O)[O-])c(=O)c3ccccc23)cc1,9.3µM*,?,35,-9,-4
O=C(CN(CC(=O)Nc1ccc(Br)cc1)CC(=O)Nc1ccc(Br)cc1)Nc1ccc(Br)cc1,.,.,-17,.,.
CCCCOc1ccc(CNC(=O)c2cnc3sc(N4CCC(C)CC4)nn3c2=O)cc1,.,.,17,.,.
Cc1ccc(CSCC(=O)Nc2ccccc2F)cc1,29%,-4%[5.75 µM],23,68*,25*
CC(C)c1ccc(-n2c(O)c(/C=N/NC(=O)c3ccccc3O)c(=O)[nH]c2=S)cc1,3%,3%,-9,48*,33*
CCC(=O)Nc1ccc2oc(-c3ccccc3Br)nc2c1,-6%,36%,24,122*,49*
CCOCCCNCC(=O)Nc1cc(S(=O)(=O)N2CCOCC2)ccc1N1CCOCC1,.,.,22,.,.
Oc1ccc(-c2c(-c3ccsc3)sc3ccccc23)cc1,?,23%,-2,-8,2
CC(C)C[C@H](NC(=O)[C@H](CC(C)C)NC(=O)[C@H](Cc1ccccc1)NC(=O)[C@@H](N)CO)C(=O)N[C@@H](CCCN=C(N)N)C(=O)N[C@@H](CC(N)=O)C(=O)O,.,.,.,-6,-2
O=C(c1ccc2c(=O)n(Cc3ccccc3Cl)c(=S)[nH]c2c1)N1CCOCC1,?,?,-15,4,0
CCN(CC)c1ccc(S(=O)(=O)N2CCOCC2)cc1NC(=O)CN1CCN(Cc2ccccc2)CC1,10µM*,?,?,-9,-4
Cc1cc(OC(C)C(=O)N(Cc2ccco2)C2CCS(=O)(=O)C2)cc(C)c1Cl (centres undefined),3%,-7%,.,1,-2
Clc1ccc(-c2nnc(-c3ccccc3)o2)c(Cl)c1,194%,135%,81,119,51*
Cc1cccc2sc(=S)[nH]c12,.,.,21,.,.
COC(=O)c1ccc(NC(=O)Cn2c(=O)nc(-c3ccccc3)c3ccccc32)cc1,.,.,28,.,.
COc1cc(N2CCCC2)c(OC)cc1/C=c1/sc2nc3ccccc3n2c1=O,2%,33%,.,13,-2
CCOC(=O)c1cc(S(=O)(=O)Nc2ccc(OC)cc2OC)cn1C,35%,47%,-15,-3,-1
Cn1c(=O)c2c(nc(N3CCOCC3)n2Cc2ccccc2F)n(C)c1=O,.,.,-104*,.,.
CNc1nc(-c2ccc([N+](=O)[O-])cc2)cs1,i,138%,-74*,53*,32*
CCOC(=O)c1c(CN2CCN(C)CC2)n(-c2ccccc2)c2cc(Br)c(O)cc12,?,?,-8,-19,-2
COc1ccc(C)cc1NC(=O)c1cnc2scc(C)n2c1=O,-10%,13%,-12,0,-2
CCCc1ccc(C(=O)O)cc1,?,-14%,.,.,.
NCC(c1ccc(Cl)cc1Cl)c1c[nH]c2ccccc12 (centres undefined),?,?,66,-8,-2
